Screens from PubChem BioAssay.
DT40 TDP1 no CPT = qHTS for Inhibitors of human tyrosyl-DNA phosphodiesterase 1 (TDP1): qHTS in cells in absence of CPT. AID 686978, 2013. DT40 Tdp1-/- hTDP1 cells, no CPT, ATP luminescence, 48 h. 420,000 tested, 15% active. Potency, µM (titrated, usually from 46.2 µM), for inactives: at the highest dose activity change, negative = growth inhibition, usual class: inhibitors; also: potency is read from the fitted curve at half-maximal effect; nearly all actives have a fitted effect of over 55% in size
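DT40 Tdp1-/-;hTDP1 cells, no CPT (DMSO vehicle only), 400 cells/well; compounds pin-transferred; ≥48 hr, 37 °C; CellTiter-Glo 30 min RT dark, luminescence read.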
HT1080-NT tox = kills 2HG-producing HT-1080-NT fibrosarcoma cells; AID 686970; Potency, µM (titrated, usually from 46.1 µM), without a hit: at the top dose activity, negative = less viability, most hits filed as cytotoxic; HT-1080-NT fibrosarcoma viability, CellTiter-Glo ATP luminescence, 48 h; 360,000 tested, 1.6% active;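 also: NT is the 2HG producing partner of a matched IDH1 knockdown line; potency is read from the fitted curve at half-maximal effect; 0% = DMSO-treated cells and -100% = media-only wells without cells; nearly all actives have a fitted effect of over 55% in size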
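Luminescent CellTiter-Glo readout after 48 hours of compound exposure at 37 degrees C defined viability of HT-1080-NT cells. Activity was normalized to DMSO wells and cell-free media wells; concentration-response curves were fitted and assigned curve classes.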
DT40 TDP1 CPT = DT40-hTDP1 cell growth loss with CPT; 420,000 tested, 12% active; chicken DT40 Tdp1-/-;hTDP1 cells + 20 nM CPT, ATP luminescence, 48 h; AID 686979; Potency, µM (highest dose often 46.2 µM), for inactives: at the highest dose activity change, negative = growth inhibition, hits mostly inhibitors; also: potency is read from the fitted curve at half-maximal effect; nearly all actives have a fitted effect of over 55% in size
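Chicken DT40 Tdp1-/- cells stably complemented with human TDP1 were seeded at 400 cells/well in medium containing 20 nM camptothecin, exposed to pin-transferred compounds, and grown at 37 °C for at least 48 hr. Viability was read as ATP luminescence.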
ELG1 repair inh = ELG1-dependent DNA repair inhibition | HEK293T ELG1-luciferase reporter, luminescence, 16 h; DNA damage induced by 5-fluorouridine | Potency, µM (titrated, usually from 46.1 µM), for the others: at the highest dose activity change, negative = inhibition, most hits filed as inhibitors | 330,000 tested, 2.3% active | AID 504467; also: potency is read from the fitted curve at half-maximal effect; nearly all actives have a fitted effect of over 55% in size
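In this reporter screen, reduction of luminescence relative to DMSO vehicle indicated activity. Compounds and 5-fluorouridine were added together to 2,000 cells per well, incubated for 16 hr at 37 °C, then developed with ONE-Glo.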
IL-1B inflam inh = inhibitors of inflammasome signaling (IL-1 beta secretion). THP-1 LPS/ATP IL-1B secretion, AlphaLISA, 16 h; stronger effect = lower value. activity change, % at 57.5 µM. 360,000 tested, 4.7% active. AID 743279; in the data active = activity change below about -50%; inconclusive = mostly about -30% to -49%
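THP-1 cells pretreated 1 hr with compounds (up to 57.5 uM final), then stimulated with LPS (250 ng/mL final) plus ATP (1.25 mM final); secreted IL-1B measured by AlphaLISA after 16 hr, decreased signal indicating inhibition.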
HT1080 IDH1KD tx = HT-1080 IDH1 knockdown cell toxicity (counter line); HT-1080 IDH1 knockdown viability, ATP luminescence, 48 h; AID 686971; 360,000 tested, 2% active; Potency, µM (highest dose often 46.1 µM), without a hit: at the highest dose activity, negative = toxicity, most hits filed as cytotoxic;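 also: potency is read from the fitted curve at half-maximal effect; 0% = DMSO wells and -100% = cell-free medium wells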
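HT-1080-IDH1KD cells (IDH1 knocked down), 750/well in RPMI with 5% FBS, treated with compound 48 h at 37 degrees C. Viability by CellTiter-Glo luminescence, normalised to DMSO and no-cell wells; concentration-response curves classed.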
An asterisk follows results filed as active; ? = inconclusive; nt = no result given; [ ] = remark or other dose. In the library only some 19% were active in any assay of this set; here they are far more common. Unless noted, calls follow the shape of the dose curve; as a rule, active = well fitted curve in the direction sought with a large enough effect; inconclusive = small, poorly fitted or top-dose-only effect, or another doubt; inactive = no such curve, though single readings can be large; an effect the other way counts as inactive or inconclusive. Unless noted, % is scaled to controls: 0 for no effect and ±100 for the full control effect.

SMILES	DT40 TDP1 no CPT	HT1080-NT tox	DT40 TDP1 CPT	ELG1 repair inh	IL-1B inflam inh	HT1080 IDH1KD tx
COc1ccc(NC(=S)/N=C(\N)Nc2nc(C)c3ccccc3n2)cc1	?	-1%	?	?	-7	?
CCC(=O)Nc1ccccc1-c1nc2ccccc2n(CC(=O)c2ccc(Br)cc2)c1=O	-10%	nt	4%	nt	nt	nt
Cc1cc(Nc2ccccc2Cl)nc(-c2ccccc2O)n1	?	-21%	?	?	-70*	?
Cc1ccc(C(=O)NCCN(C)C)c(C)c1	-14%	6%	-1%	0%	12	9%
COc1cccc(NC(=O)c2cc(-c3ccc(C)o3)nc3ccccc23)c1	?	-7%	?	-7%	-17	-29%
Cc1cc(Cl)ccc1OCC(=O)N(Cc1cccs1)C1CCS(=O)(=O)C1 (stereo unspecified)	?	0%	?	-4%	-22	-2%
c1ccc(-n2cc(CN3CCC(N4CCOCC4)CC3)c(-c3ccc4c(c3)OCO4)n2)cc1	?	0%	-3%	3%	-66*	9%
COc1ccc(NC(=O)CCCNC(=O)c2ccc(Cl)cc2)cc1OC	3%	0%	0%	-3%	54	-6%
O=C(CCCl)Nc1cc(SCCO)cc([N+](=O)[O-])c1	-17%	7%	?	-3%	8	-28%
Cc1ccc(C)c(N(C(=O)c2csnn2)C(C(=O)NC2CCCC2)c2ccncc2)c1 (stereo unspecified)	-7%	-9%	1%	7%	3	-7%
O=C(c1cc(-c2ccc(O)cc2)on1)N1CCN(c2ccc(F)cc2)CC1	?	?	21µM*	?	-21	-2%
C=CCNc1nc(NCc2ccc(N(C)C)cc2)c2sc(-c3ccccc3)cc2n1	5.8µM*	?	6.5µM*	nt	-24	?
CCN(c1ccccc1)S(=O)(=O)c1ccc(NC(=O)c2nc(S(C)(=O)=O)ncc2Cl)cc1	1µM*	18µM*	1.2µM*	?	-97*	16µM*
CCCNC(=O)C1(C)CCN(Cc2ccc(OC)c3ccccc23)C1 (stereo unspecified)	21µM*	-15%	?	nt	-20	-9%
CN(C)CCN(C(=O)CCc1ccccc1)c1nc2c(F)cc(F)cc2s1	-20%	-1%	-10%	-10%	0	2%
CCOc1ccc(NC(=S)NC23CC4CC(CC(C4)C2)C3)cc1	?	1%	?	3%	12	0%
Cc1ccc(-n2c(O)c(/C=N/Nc3ccc(S(=O)(=O)N4CCOCC4)cc3[N+](=O)[O-])c3ccccc3c2=O)c(C)c1	12µM*	12µM*	21µM*	?	-65*	?
O=C(c1cccc(C(=O)N2CCN(c3ccccc3)CC2)c1)N1CCN(c2ccccc2)CC1	15µM*	2%	?	?	0	-26%
Cc1noc(C)c1COc1ccc(C(=O)OC(C)C(=O)Nc2ccc(S(=O)(=O)N3CCOCC3)cc2)cc1 (stereo unspecified)	?	23%	?	-1%	16	16%
COc1ccc2c(C)cc(=O)oc2c1	-8%	27%	3%	nt	-19	5%
Nc1nc(N)c(N=O)c(Nc2ccc(Cl)c(Cl)c2)n1	7.3µM*	?	4.1µM*	nt	-7	?
CCCCNc1nc(N)nc(-c2cc(Cl)ccc2O)n1	16µM*	-11%	18µM*	?	-84*	0%
CCC(=O)N1CCc2cc(S(=O)(=O)NC(C(=O)NCCc3cccc(C)c3)C(C)C)ccc21 (stereo unspecified)	-17%	nt	-9%	nt	nt	nt
CCOc1ccc(CCNC(=O)CS(=O)(=O)Cc2nc(-c3ccccc3F)oc2C)cc1	12µM*	-22%	?	-13%	-61*	-16%
COc1ccc(S(=O)(=O)Cc2ccccc2)cc1N	?	-10%	9.2µM*	5%	1	?
SMILES	DT40 TDP1 no CPT	HT1080-NT tox	DT40 TDP1 CPT	ELG1 repair inh	IL-1B inflam inh	HT1080 IDH1KD tx
COC(=O)c1sc2nc(N3CCCCC3)c3c(c2c1N)CCCC3	-28%	-1%	-15%	11%	-9	-4%
C[C@@H]1CN([C@@H](C)CO)C(=O)CCCn2nncc2CO[C@H]1CN(C)S(=O)(=O)c1ccc(-n2cccn2)cc1	-8%	-4%	1%	nt	-8	-3%
COc1ccc(NC(=O)CC2C(=O)N(C)C(=S)N2CCc2ccccc2)cc1 (stereo unspecified)	?	-8%	?	?	-23	-11%
Cc1ccccc1NC(=O)c1nc(S(C)(=O)=O)ncc1N(Cc1ccco1)Cc1sccc1C	21µM*	nt	16µM*	nt	nt	nt
COc1ccc(C(=O)N(Cc2ccccc2)Cc2ccc(OC)c(COc3ccc(NC(C)=O)cc3)c2)cc1	22µM*	0%	?	nt	nt	-3%
COc1ccc(Nc2ncnc3sc(-c4ccccc4)cc23)cc1OC	?	-12%	?	?	?	-11%
CCCS(=O)(=O)c1nc(S(=O)(=O)c2ccc(C)cc2)c(NCCCOC(C)C)s1	16µM*	nt	?	nt	nt	nt
CCn1cc(CNC(=O)c2cc(COc3ccc(F)cc3F)on2)cn1	23µM*	5%	?	?	11	0%
COc1ccc(Nc2cc(C)nc3ccc(C)cc23)cc1	16µM*	-20%	?	nt	-21	-3%
CCOc1ccc(N(CC(=O)N2CCN(c3ccccc3F)CC2)S(=O)(=O)c2c(C)noc2C)cc1	5%	-8%	-2%	-14%	2	-1%
CN(c1ccccc1)c1ccc(/C=C(\C#N)c2nnc3n2CCCCC3)cc1[N+](=O)[O-]	12µM*	-9%	18µM*	0%	-106*	?
O=C1S/C(=C\c2ccc(N3CCOCC3)o2)C(=O)N1Cc1ccc(F)cc1	?	6.3µM*	?	1%	-9	3.2µM*
Cc1cc(/C=C2/C(=N)N3C(c4ccccc4)=CSC3=NC2=O)c(C)n1-c1ccccc1	13µM*	0%	13µM*	?	26	4%
O=C(O)c1cc(-c2cccc3ccccc23)nc2ccccc12	-10%	-2%	0%	-9%	37	-17%
COc1cc(/C=C/C2=NNC(=O)CC2)cc(OC)c1OC	19%	8%	-7%	?	-7	2%
O=C1Nc2ccccc2Nc2ccc([N+](=O)[O-])cc21	-31%	3%	-17%	-6%	18	-1%
Cc1nc(Nc2cc(F)ccc2C)c2nnn(Cc3ccccc3)c2n1	21µM*	-8%	?	?	?	-18%
C/C(=N\NC(=O)CCCOc1ccc(Cl)cc1C)c1ccc(C)o1	?	0%	-5%	-11%	-14	3%
CCC1Sc2ccc(S(=O)(=O)Nc3ccc(OC)c(OC)c3)cc2NC1=O (stereo unspecified)	8.2µM*	-22%	21µM*	?	-13	?
